Data on 13 compounds can be found in PubChem BioAssay (NCI).

About 83,000 compounds went through this panel and 20% of them were active in at least one assay; those are over-represented in the sample as a whole.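 Single-concentration screen, 48 h exposure, 96-well plates. Endpoint: percent growth. Below 10 = active.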 A number with no mark means an inactive call. The source made the active and inactive calls.

Among the test systems are NCI-H23 lung; NCI-H322M lung; HOP-62 NSCLC; NCI-H460 lung; HOP-92 NSCLC; NCI-H522 lung; A549/ATCC NSCLC; 786-0 renal; COLO 205 colon; DU-145 prostate.
What all share (experiment): NCI-60 one-dose screen, 48 h (100 = growth as untreated, 0 = no growth, -100 = all killed)
What all share (conditions): 10 µM unless noted

Consider `Cc1cc(Br)c(N)c(Br)c1`, for which the growth is 97% in the test with NCI-H23 lung; 105% in the test on NCI-H322M lung; 87.9% with HOP-62 NSCLC; 104% in the test on NCI-H460 lung; 106% with HOP-92 NSCLC; 86.3% in the test on NCI-H522 lung. Besides, the growth is 73.3% with A549/ATCC NSCLC, 93.3% with 786-0 renal, 106% in the test on COLO 205 colon and 108% in the test with DU-145 prostate.
In the case of `COc1ccc(-c2cn3c(C(=O)Nc4ccccc4Cl)c(-c4ccccc4)c4c3n2CCCC4)cc1`, the growth was 86.8% with NCI-H23 lung; 102% in the test on NCI-H322M lung; 88.1% with HOP-62 NSCLC; 75.2% in the test on NCI-H460 lung; 64.3% in the test with HOP-92 NSCLC; 76.7% in the test on NCI-H522 lung. Besides, the growth in the test with A549/ATCC NSCLC is 85.3%; with 786-0 renal, 90.8%; with COLO 205 colon, 77.2%; in the test on DU-145 prostate, 86.2%.
As to `COC(=O)/C(CCC=C(C)C)=C1\[C@@H](OC(C)=O)C[C@@]2(C)[C@H]1CC(=O)[C@H]1[C@@]3(C)CC[C@H](NCc4ccccc4)[C@@H](C)[C@@H]3CC[C@@]12C`, the growth in the test on NCI-H23 lung is 93.4%; in the test on NCI-H322M lung, 103%; in the test with HOP-62 NSCLC, 87.3%; in the test on NCI-H460 lung, 88.8%; in the test with HOP-92 NSCLC it was 49.7%; with NCI-H522 lung, 108%. Also, the growth in the test with A549/ATCC NSCLC is 81.7%; with 786-0 renal, 65.9%; in the test with COLO 205 colon, 60%; in the test on DU-145 prostate, 96.5%.
Consider `N#Cc1c(N)nc2c(c1N)C(c1ccc(F)cc1)c1ccc(N)cc1O2` (stereo not given), for which the growth is 117% in the test on NCI-H23 lung; 150% in the test on NCI-H322M lung; 113% in the test with HOP-62 NSCLC; 110% with NCI-H460 lung; 97.2% in the test with HOP-92 NSCLC; 86.4% with NCI-H522 lung. For the same compound, the growth in the test on A549/ATCC NSCLC was 101%; in the test with 786-0 renal, 92.3%; with COLO 205 colon it was 124%; in the test on DU-145 prostate, 110%.
`CCOC(=O)c1cc2c(n1Cc1cc(OC)cc(OC)c1)-c1oncc1CCC2`: the growth in the test with NCI-H23 lung is 23.7%; in the test with NCI-H322M lung, 28%; in the test with HOP-62 NSCLC, 50.4%; in the test on NCI-H460 lung, 6.91% (active); with HOP-92 NSCLC it was 57.5%; with NCI-H522 lung, -19.1% (active). Also, the growth in the test with A549/ATCC NSCLC is 26.6%; in the test on 786-0 renal, 41.9%; in the test with COLO 205 colon, -54.8% (active); in the test with DU-145 prostate, 15.6%.
Regarding `CC[C@@H](C)[C@H](NC(=O)Cn1cc(CNC(=O)[C@@H](NC(=O)OCc2ccccc2)C(C)C)nn1)C(=O)O`, the growth in the test on NCI-H23 lung is 101%; in the test with NCI-H322M lung, 108%; with HOP-62 NSCLC it was 114%; in the test on NCI-H460 lung it was 110%; in the test with HOP-92 NSCLC, 102%; with NCI-H522 lung it was 101%. Moreover, the growth in the test with A549/ATCC NSCLC is 101%; in the test with 786-0 renal it was 106%; in the test on COLO 205 colon, 124%; in the test on DU-145 prostate it was 114%.
Consider `O=c1oc2ccc(-c3ccc(F)cc3F)cc2c(=O)n1-c1ccc(Cl)c(C(F)(F)F)c1`, for which the growth was 6.77% (active) in the test with NCI-H23 lung; 13.1% with NCI-H322M lung; 6.97% (active) with HOP-62 NSCLC; 5.36% (active) with NCI-H460 lung; -29.4% (active) in the test on HOP-92 NSCLC; -12.4% (active) with NCI-H522 lung. For the same compound, the growth was 7.35% (active) in the test with A549/ATCC NSCLC, 17.4% in the test on 786-0 renal, 77.1% in the test with COLO 205 colon and 21% in the test with DU-145 prostate.
As for `CC(C)C[C@H](C(=O)N[C@H](C(N)=O)C(C)C)N1CC=CCN(OCc2ccccc2)S1(=O)=O`, the growth was 111% [2.5 µM] in the test with NCI-H23 lung; 105% [2.5 µM] in the test with NCI-H322M lung; 99.3% [2.5 µM] in the test on HOP-62 NSCLC; 110% [2.5 µM] in the test with NCI-H460 lung; 82.9% [2.5 µM] in the test on HOP-92 NSCLC; 86.4% [2.5 µM] with NCI-H522 lung. Moreover, the growth is 94.5% [2.5 µM] in the test with A549/ATCC NSCLC, 102% [2.5 µM] in the test with 786-0 renal, 105% [2.5 µM] in the test on COLO 205 colon and 131% [2.5 µM] in the test with DU-145 prostate.
Turning to `O=c1oc2ccc(Br)cc2c(=O)n1-c1ccc(I)cc1F`, the growth in the test on NCI-H23 lung was 1.15% (active); in the test on NCI-H322M lung, 4.56% (active); in the test on HOP-62 NSCLC it was 1.91% (active); in the test on NCI-H460 lung, 3.43% (active); in the test on HOP-92 NSCLC, -16.6% (active); with NCI-H522 lung it was -13.4% (active). For the same compound, the growth was 6.38% (active) in the test with A549/ATCC NSCLC, 2.68% (active) in the test on 786-0 renal, 51.2% with COLO 205 colon and 13.6% in the test with DU-145 prostate.
Turning to `COc1ccc(Cn2c(Br)c3c(c2Br)-c2nc(NC(=O)c4ccc(OC)cc4)sc2CC3)cc1`, the growth was 81.3% with NCI-H23 lung; 56.4% in the test on NCI-H322M lung; 68.6% with HOP-62 NSCLC; 77.4% in the test on NCI-H460 lung; 50.6% in the test on HOP-92 NSCLC; 72% with NCI-H522 lung. The growth in the test on A549/ATCC NSCLC is 79.7%; in the test with 786-0 renal, 61.8%; in the test on COLO 205 colon it was 103%; in the test with DU-145 prostate, 78%.
`CCn1c(SCC(=O)Nc2cc(C(F)(F)F)ccc2Cl)nc2ccccc2c1=O`: the growth in the test on NCI-H23 lung is 70.9%; with NCI-H322M lung it was 78.8%; in the test with HOP-62 NSCLC, 64.2%; with NCI-H460 lung, 28.6%; in the test with HOP-92 NSCLC, 9.17% (active); with NCI-H522 lung, 50.7%. Besides, the growth in the test with A549/ATCC NSCLC is 50.5%; with 786-0 renal, 56.4%; in the test on COLO 205 colon, 52.6%; in the test on DU-145 prostate, 38.2%.
`O=C(c1ccccc1)N(C(=S)NCCc1ccc(Cl)cc1)c1ccccc1`: the growth with NCI-H23 lung is 95.5%; in the test on NCI-H322M lung it was 103%; in the test on HOP-62 NSCLC it was 103%; in the test on NCI-H460 lung, 107%; in the test with HOP-92 NSCLC, 75.2%; in the test with NCI-H522 lung, 92.5%. For the same compound, the growth with A549/ATCC NSCLC is 97.2%; in the test on 786-0 renal, 92.4%; with COLO 205 colon, 139%; in the test on DU-145 prostate it was 79.7%.
As for `NCCOc1ncccc1/C=C1\c2ccccc2-c2ccc(F)cc21`, the growth in the test with NCI-H23 lung is -6.99% (active); with NCI-H322M lung, 48.4%; in the test on HOP-62 NSCLC, 11.1%; in the test on NCI-H460 lung, -33.3% (active); with HOP-92 NSCLC it was 29.8%; in the test with NCI-H522 lung, 37.7%. In addition, the growth was -51.9% (active) with A549/ATCC NSCLC, 6.26% (active) in the test on 786-0 renal, -30.1% (active) in the test on COLO 205 colon and 7.83% (active) in the test on DU-145 prostate.
